Source: PubChem BioAssay AID1159580 (chemical genetic matrix, 2015)
Screen size: about 5,500 compounds; about 2,000 (36%) were called active. About 18% were inconclusive and are not listed. Rule as the data show it: active = normalized growth mostly below about 0.91 (no sharp cut-off); inconclusive = no clear call, values can overlap the other calls; inactive = mostly above about 0.92. This is one part of the list.

Assay: chemical genetic growth profiling, strain panel (AID 1159580);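 also: tested at 20 µM; growth read once vehicle control cultures reached saturation at 30 °C; 1 = growth at the plate median or of vehicle wells; lower values mean less growth of the strain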
Details: S. cerevisiae deletion strains, growth OD
[1] = locus YAL040C, strain CLN3, stronger effect = lower value
[2] = locus YCL061C, strain MRC1 (second series), stronger effect = lower value
[3] = locus YDR363W, strain ESC2, stronger effect = lower value
[4] = locus YER002W, strain NOP16, stronger effect = lower value
[5] = locus YNL175C, strain NOP13, stronger effect = lower value
[6] = locus YNL197C, strain WHI3, stronger effect = lower value
[7] = locus YNL224C, strain SQS1, stronger effect = lower value
[8] = locus YOR083W, strain WHI5 (second series), stronger effect = lower value
[9] = locus YPL241C, strain CIN2, stronger effect = lower value
[10] = locus YGR229C, strain SMI1, stronger effect = lower value

Measured: normalized growth

COc1ccccc1CNCCCCCCNCCCCCCCCNCCCCCCNCc1ccccc1OC
inactive: [1] 1.01 | [2] 0.96 | [3] 0.906 | [4] 1.03 | locus YNL153C, strain GIM3, stronger effect = lower value 0.942 | [5] 0.992 | [6] 1.03 | [7] 1.03 | [8] 0.875 | [9] 0.96

O=C(O)CC[C@@H](C(=O)O)N1C(=O)c2ccccc2C1=O
inactive: [1] 0.987 | [2] 1.01 | locus YDR150W, strain NUM1, stronger effect = lower value 1 | [3] 0.987 | [4] 0.975 | [10] 1 | [5] 0.973 | [6] 0.976 | [7] 0.991 | [8] 1.06

CC(C(=O)O)c1ccc(CC2CCCC2=O)cc1 (stereo not drawn)
inactive: locus YAL013W, strain DEP1, stronger effect = lower value 0.985 | [1] 0.995 | [2] 1 | [3] 1 | [4] 0.988 | locus YGR078C, strain PAC10, stronger effect = lower value 1.02 | [10] 1.01 | locus YJR075W, strain HOC1, stronger effect = lower value 1.01 | locus YMR263W, strain SAP30, stronger effect = lower value 1 | locus YMR307W, strain GAS1, stronger effect = lower value 0.999 | locus YNL128W, strain TEP1, stronger effect = lower value 0.976 | [5] 1.01 | [6] 1.02 | [7] 0.979 | locus YNL322C, strain KRE1, stronger effect = lower value 1.01 | [8] 0.981 | locus YPL055C, strain LGE1, stronger effect = lower value 0.974 | [9] 1.01
